Consider 39 compounds from PubChem BioAssay.

Each structure is given as a SMILES string. Activity calls are given as the source filed them.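 Rule for the calls: active = inhibition above 20% together with a positive visual image hit; inconclusive = visual image hit but inhibition not above 20%; inactive = no visual image hit.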

The test can be described thus: inhibitors of TNFa-induced NFkB p65 translocation, primary screen, imaging, HUVEC, MLSMR starter and 10KST1 sets (AID 438).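 For inhibition: signal is the nuclear over cytoplasmic p65 intensity ratio per well.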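 Note: compound added about 3h40 before a 20 min TNFalpha stimulation.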 To be noted: HUVEC TNFa-induced p65 nuclear translocation; cell count: measured here: nuclei count (cytotoxicity indicator), at 2.08 µM; inhibition: at 2 µM, stronger effect = higher value, 0% TNFa-plus-vehicle, 100% no-TNFa wells.
Take `Cn1c(COc2ccccc2)nnc1SCC(=O)Nc1ccc(N2CCOCC2)c(Cl)c1`: the cell count is 497 and the inhibition is -6.9% (inactive).
Consider `O=C(CSc1nnc(Cc2ccccc2)n1C1CCCCC1)N1CCOCC1`, for which the inhibition is 7.2% (inactive) and the cell count was 367.
On the same counts, the results for `C1=CC2CC1CC2CN1CCN(c2ccccc2)CC1` (stereo not drawn) are 1.5% (inactive) and 411.
On the same counts, the results for `COc1ccc(-c2nnc(SCC#N)o2)cc1` are -8.7% (inactive) and 333.
For `CC(=O)Nc1ccc(N2CCN(Cc3ccccc3F)CC2)cc1`, the cell count stood at 452 and the inhibition is 19.4% (inactive).
In the same order, the values of `O=C1C2C3C=CC(C3)C2C(=O)N1CNc1ccc(O)cc1` (stereo not drawn) are 307 and 8.9% (inactive).
In the same order, the values of `COc1cc2c(cc1OC)-c1cc(OCc3cccnc3)nc(=O)n1CC2` are 753 and -8.4% (inactive).
In the same order, the values of `Cc1cc2ncn(C(=O)N3CCOCC3)c2cc1C` are 309 and -2.5% (inactive).
Consider `COc1ccccc1N1CCN(C(=O)CCNS(=O)(=O)c2ccc3c(c2)CCC(=O)N3)CC1`, for which the inhibition was -18.8% (inactive) and the cell count was 556.
`CCOC(=O)c1cc(C)n(CCCN2CCOCC2)c1C`: the cell count came out at 678 and the inhibition was 2.6% (inactive).
Consider `CCCc1cc(=O)n2[nH]c(-c3ccc(Br)cc3)cc2n1`, for which the inhibition was 1.7% (inactive) and the cell count is 320.
On the same counts, the results for `CCCC1C(C#N)=C(N)Oc2n[nH]c(C(C)(C)C)c21` (stereo not drawn) are -6.9% (inactive) and 330.
For the compound `CCOC(=O)CSc1nnc(-c2cccnc2)n1Cc1ccccc1`, the cell count was 568 and the inhibition is 16.6% (inactive).
Turning to `CCOc1ccccc1C(=O)NCCC(=O)O`, the inhibition was -5.1% (inactive) and the cell count is 326.
On the same counts, the results for `CC(C(=O)Nc1ccccc1-c1ccccc1)N1CCN(C(=O)c2ccco2)CC1` (stereo not drawn) are -11.2% (inactive) and 546.
In the case of `CC(C)(C)n1ncc2c(=O)n(CC(=O)NCc3ccco3)cnc21`, the inhibition was 4.8% (inactive) and the cell count stood at 421.
In the case of `CCn1c(=O)cc(OCC(=O)Nc2cc(C)ccn2)c2ccccc21`, the cell count is 300 and the inhibition was -0.6% (inactive).
`COc1ccc(CN2CC(C(=O)NCCCOC(C)C)CC2=O)cc1` (stereo not drawn): the cell count came out at 766 and the inhibition was -12.7% (inactive).
On the same counts, the results for `CCOC(=O)C1=C(CC)Nc2ccccc2N=C1NC(=O)Cn1cnc2ccccc2c1=O` are 529 and 6.3% (inactive).
In the same order, the values of `Cc1ccc(-n2ncc3c(=O)n(CC(=O)NC4CCCCC4)cnc32)cc1C` are 281 and -0.3% (inactive).
On the same counts, the results for `N#Cc1c(/N=C/c2ccco2)sc2c1CCC2` are 657 and 11.9% (inactive).
Take `O=C(C1CCN(S(=O)(=O)Cc2ccccc2)CC1)N1CCN(c2ncccn2)CC1`: the cell count was 354 and the inhibition is -9.2% (inactive).
Regarding `COc1cccc(-c2nc(-c3ccc(NC(=O)Cc4ccccc4OC)cc3)no2)c1`, the cell count worked out at 429 and the inhibition was -1.8% (inactive).
In the same order, the values of `O=C(COc1ccc(Cl)cc1)Nc1nc(-c2cccs2)cs1` are 718 and -6.1% (inactive).
In the same order, the values of `COCCNC(=O)CN(C)S(=O)(=O)c1ccc2c(c1)OCCO2` are 577 and -12.1% (inactive).
On the same counts, the results for `O=C(Cn1c(=O)n(Cc2ccc3c(c2)OCO3)c(=O)c2ccccc21)N1CCCc2ccccc21` are 680 and -6.8% (inactive).
As for `NC(=O)CSc1nnc(-c2ccc(O)cc2)n1Cc1ccco1`, the cell count was determined as 371 and the inhibition was -0.2% (inactive).
In the same order, the values of `COC(=O)Cc1[nH]nc2c1C(C1C=CCCC1)C(C#N)=C(N)O2` (stereo not drawn) are 592 and 5.7% (inactive).
In the same order, the values of `N#Cc1c(-c2ccccc2)nc(SCc2nc(N)nc(N3CCCCC3)n2)[nH]c1=O` are 401 and -14% (inactive).
On the same counts, the results for `CCn1c(SCC(=O)NCc2ccco2)nc2c(c1=O)SC(C)C2` (stereo not drawn) are 368 and 8.3% (inactive).
With `CCn1c(C)nc2cc(C(=O)OC(C(F)(F)C(F)F)C(F)(F)C(F)F)ccc21`, the inhibition is 6% (inactive) and the cell count stood at 358.
Regarding `O=C(CCN1CCN(CCO)CC1)Nc1ccc(OCc2ccccc2)cc1`, the cell count is 278 and the inhibition is 4.8% (inactive).
On the same counts, the results for `COc1ccc2c(c1)CCc1c(C(=O)N3CC4(C)CC3CC(C)(C)C4)noc1-2` (stereo not drawn) are 250 and -6.9% (inactive).
In the same order, the values of `Cc1cc(NC(=O)CCC(=O)N(CC2CCCO2)C(C(=O)NC2CCCC2)c2ccccc2C)no1` (stereo not drawn) are 341 and 0% (inactive).
On the same counts, the results for `COc1ccc2c(c1)CCc1c(C(=O)NCc3cccnc3)noc1-2` are 358 and 5.4% (inactive).
With `O=C(Nc1c(-c2ccccc2)nc2ccccn12)c1ccco1`, the cell count is 466 and the inhibition was -7.2% (inactive).
For `O=C(CCCC(=O)N(CC(=O)NC1CCCCC1)Cc1ccc2c(c1)OCO2)Nc1ccccn1`, the cell count was determined as 395 and the inhibition was 4.2% (inactive).
Regarding `CCOC(=O)N1CCN(C(=O)C2c3cc(OC)c(OC)cc3C(=O)N3CCc4ccccc4C23)CC1` (stereo not drawn), the cell count stood at 312 and the inhibition is 0.5% (inactive).
`COC(=O)Cc1csc(N)n1`: the cell count is 743 and the inhibition is 10% (inactive).
